Experiment [1] in a line: small molecules captured by biotinylated probe aFSTL3 – biochemical, small-molecule microarray, fluorescence 635/667, stem cell growth factor project, primary screen (AID 1064).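 Further: measures binding of the biotinylated anti-FSTL3 antibody to printed compounds.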 The settings on record: higher = more signal.
A short description of experiment [2]: binders from COS7 lysate, DM2A8 probe, primary screen, torsin A project, cell lysate, small-molecule microarray, fluorescence 635/667 (AID 1065). Particulars: higher = more signal, COS7 lysate expressing mutant human TOR1A.
Experiment [3] in a line: small molecules captured by biotinylated probe aFGF2 – biochemical, small-molecule microarray, fluorescence 635/667, stem cell growth factor project, primary screen (AID 1067).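 Further: measures binding of biotinylated aFGF2 protein to printed compounds on slides; z-score merges feature fluorescence and signal-to-noise across triplicate slides.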 The settings on record: higher = more signal.
Experiment [4] can be described thus: small molecules captured by biotinylated probe aFGF10 – biochemical, small-molecule microarray, fluorescence 635/667, stem cell growth factor project, primary screen (AID 1071).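 Further: score merges 667 nm spot intensity and signal to noise from triplicate slides.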 Particulars: higher = more signal.
The target of experiment [5] is Neurogenic locus notch homolog protein 2 (Homo sapiens) (UniProt Q04721). The experiment in a line: small molecules binding Notch2 protein – biochemical, small-molecule microarray, 635 nm fluorescence, stem cell growth factors, primary screen (AID 1073). The settings on record: higher = more signal.
Experiment [6] concerns the target Pro-neuregulin-1, membrane-bound isoform (Homo sapiens) (UniProt Q02297). In words: small molecules binding neuregulin-1 protein – biochemical, small-molecule microarray, fluorescence 635/667, psychiatric disease protein project, primary screen (AID 1075).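 Further: score combines 667 nm spot fluorescence with signal to noise.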 The settings on record: NRG1 binding, 635 nm fluorescence, higher = more signal.
Experiment [7] concerns Neuregulin-1 EGF-like domain. The experiment in a line: small molecules binding NRG1 EGF domain – biochemical, small-molecule microarray, 635 nm fluorescence, primary screen (AID 1081).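 Further: binding of the protein to compounds printed on small-molecule microarray slides.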 Particulars: higher = more signal.
Experiment [8] in a line: FRG1 expression reporter modulators in myotubes – cell-based, C2C12 myotubes, firefly/Renilla luciferase, luminescence, FRG1 inhibition for FSHD, primary screen (AID 1084). Particulars: FRG1 promoter luciferase, higher = more signal, called active from +8 up or from −8 down.
A short description of experiment [9]: small molecules captured by biotinylated probe aFST – biochemical, small-molecule microarray, fluorescence 635/667, stem cell growth factor project, primary screen (AID 1086).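 Further: score merges 667 nm fluorescence with signal-to-noise of each printed compound spot.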 The settings on record: higher = more signal.
The nature of experiment [10]: binders of probe aHhip on microarray, primary screen, stem cell growth factor project, biochemical, small-molecule microarray, fluorescence 635/667 (AID 1087).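 Further: score merges spot fluorescence at 667nm with spot signal to noise ratio.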 Particulars: higher = more signal.
Experiment [11] concerns PRMT1 (protein arginine N-methyltransferase 1). In words: small molecules binding arginine methyltransferase PRMT1 – biochemical, small-molecule microarray, 635 nm fluorescence, primary screen (AID 1088).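 Further: binding of Prmt1 protein to compounds spotted on small-molecule microarray slides.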 The settings on record: higher = more signal.
The nature of experiment [12]: growth effects on S. cerevisiae YJM789 – YJM789 clinical isolate, OD600, 24 h, basal, primary screen (AID 1089).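 Further: growth of clinical yeast isolate S. cerevisiae YJM 789 seeded 1000 cells per well; test concentration not given here.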 The settings on record: higher = more signal, called active from +8 up or from −8 down.
Experiment [13] can be described thus: S. pombe growth modifiers, basal conditions – strain 972, OD600, 24 h, no modulator, primary screen (AID 1090).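 Further: basal condition with compound alone and no growth modifier present; test concentration not given here.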 The settings on record: S. pombe 972 growth, higher = more signal, called active from +8 up or from −8 down.
Experiment [14] is described as follows: budding yeast growth modifiers under rapamycin – strain BY4716, OD600, 96 h, primary screen (AID 1091). Further: test concentration not given here. The settings on record: S. cerevisiae BY4716 + rapamycin, higher = more signal, called active from +8 up or from −8 down.
Experiment [15] has as its target Torsin-1A-interacting protein 2 (Homo sapiens) (UniProt Q8NFQ8). The experiment in a line: small molecules binding lysate-expressed LULL1 – cell lysate, human LULL1 lysate, 635/667 nm fluorescence, primary screen (AID 1092).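 Further: probe is lysate of COS7 cells overexpressing human LULL1; score merges per-feature 667 nm fluorescence with signal-to-noise.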 The settings on record: small-molecule microarray, hLULL1 lysate binding, 635 nm fluorescence; higher = more signal.
Experiment [16] in a line: optical density change of DRC41 E. coli – strain DRC41, OD650, 24 h, E. coli filamentation project, primary screen (AID 1093).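 Further: MC1000 strain lacking acrAB efflux and sulA so SOS filamentation is blocked; test concentration not given here.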 Particulars: E. coli DRC41 growth, higher = more signal, called active from +8 up or from −8 down.
The nature of experiment [17]: probe aLefty2 binding to arrayed compounds – biochemical, biotinylated probe, 635/667 nm fluorescence, primary screen (AID 1094).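 Further: score merges spot fluorescence near 667 nm with spot signal-to-noise ratio.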 The settings on record: small-molecule microarray, higher = more signal.
For experiment [18], the system named is Noggin (protein binding on small-molecule microarray). In words: small molecules binding Noggin protein – biochemical, 635/667 nm fluorescence, primary screen (AID 1095).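 Further: score merges 667 nm feature fluorescence with signal to noise over triplicate slides.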 The settings on record: 635 nm fluorescence, higher = more signal.
Experiment [19] deals with Neurogenic locus notch homolog protein 3 (Homo sapiens) (UniProt Q9UM47). In words: small molecules binding NOTCH3 protein – biochemical, 635/667 nm fluorescence, primary screen (AID 1096). Particulars: small-molecule microarray, 635 nm fluorescence, higher = more signal.
The nature of experiment [20]: probe aEGFR binding to arrayed compounds – biochemical, biotinylated probe, 635/667 nm fluorescence, primary screen (AID 1097).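 Further: probe is a biotinylated anti-EGFR antibody binding compounds printed on slides; score combines fluorescence near 667 nm and signal to noise of each spot.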 The settings on record: small-molecule microarray, higher = more signal.

Structures are written as SMILES. Calls of active or inactive are those of the source.

Sequence of Neurogenic locus notch homolog protein 3 (Homo sapiens) (Q9UM47 whole entry, looked up): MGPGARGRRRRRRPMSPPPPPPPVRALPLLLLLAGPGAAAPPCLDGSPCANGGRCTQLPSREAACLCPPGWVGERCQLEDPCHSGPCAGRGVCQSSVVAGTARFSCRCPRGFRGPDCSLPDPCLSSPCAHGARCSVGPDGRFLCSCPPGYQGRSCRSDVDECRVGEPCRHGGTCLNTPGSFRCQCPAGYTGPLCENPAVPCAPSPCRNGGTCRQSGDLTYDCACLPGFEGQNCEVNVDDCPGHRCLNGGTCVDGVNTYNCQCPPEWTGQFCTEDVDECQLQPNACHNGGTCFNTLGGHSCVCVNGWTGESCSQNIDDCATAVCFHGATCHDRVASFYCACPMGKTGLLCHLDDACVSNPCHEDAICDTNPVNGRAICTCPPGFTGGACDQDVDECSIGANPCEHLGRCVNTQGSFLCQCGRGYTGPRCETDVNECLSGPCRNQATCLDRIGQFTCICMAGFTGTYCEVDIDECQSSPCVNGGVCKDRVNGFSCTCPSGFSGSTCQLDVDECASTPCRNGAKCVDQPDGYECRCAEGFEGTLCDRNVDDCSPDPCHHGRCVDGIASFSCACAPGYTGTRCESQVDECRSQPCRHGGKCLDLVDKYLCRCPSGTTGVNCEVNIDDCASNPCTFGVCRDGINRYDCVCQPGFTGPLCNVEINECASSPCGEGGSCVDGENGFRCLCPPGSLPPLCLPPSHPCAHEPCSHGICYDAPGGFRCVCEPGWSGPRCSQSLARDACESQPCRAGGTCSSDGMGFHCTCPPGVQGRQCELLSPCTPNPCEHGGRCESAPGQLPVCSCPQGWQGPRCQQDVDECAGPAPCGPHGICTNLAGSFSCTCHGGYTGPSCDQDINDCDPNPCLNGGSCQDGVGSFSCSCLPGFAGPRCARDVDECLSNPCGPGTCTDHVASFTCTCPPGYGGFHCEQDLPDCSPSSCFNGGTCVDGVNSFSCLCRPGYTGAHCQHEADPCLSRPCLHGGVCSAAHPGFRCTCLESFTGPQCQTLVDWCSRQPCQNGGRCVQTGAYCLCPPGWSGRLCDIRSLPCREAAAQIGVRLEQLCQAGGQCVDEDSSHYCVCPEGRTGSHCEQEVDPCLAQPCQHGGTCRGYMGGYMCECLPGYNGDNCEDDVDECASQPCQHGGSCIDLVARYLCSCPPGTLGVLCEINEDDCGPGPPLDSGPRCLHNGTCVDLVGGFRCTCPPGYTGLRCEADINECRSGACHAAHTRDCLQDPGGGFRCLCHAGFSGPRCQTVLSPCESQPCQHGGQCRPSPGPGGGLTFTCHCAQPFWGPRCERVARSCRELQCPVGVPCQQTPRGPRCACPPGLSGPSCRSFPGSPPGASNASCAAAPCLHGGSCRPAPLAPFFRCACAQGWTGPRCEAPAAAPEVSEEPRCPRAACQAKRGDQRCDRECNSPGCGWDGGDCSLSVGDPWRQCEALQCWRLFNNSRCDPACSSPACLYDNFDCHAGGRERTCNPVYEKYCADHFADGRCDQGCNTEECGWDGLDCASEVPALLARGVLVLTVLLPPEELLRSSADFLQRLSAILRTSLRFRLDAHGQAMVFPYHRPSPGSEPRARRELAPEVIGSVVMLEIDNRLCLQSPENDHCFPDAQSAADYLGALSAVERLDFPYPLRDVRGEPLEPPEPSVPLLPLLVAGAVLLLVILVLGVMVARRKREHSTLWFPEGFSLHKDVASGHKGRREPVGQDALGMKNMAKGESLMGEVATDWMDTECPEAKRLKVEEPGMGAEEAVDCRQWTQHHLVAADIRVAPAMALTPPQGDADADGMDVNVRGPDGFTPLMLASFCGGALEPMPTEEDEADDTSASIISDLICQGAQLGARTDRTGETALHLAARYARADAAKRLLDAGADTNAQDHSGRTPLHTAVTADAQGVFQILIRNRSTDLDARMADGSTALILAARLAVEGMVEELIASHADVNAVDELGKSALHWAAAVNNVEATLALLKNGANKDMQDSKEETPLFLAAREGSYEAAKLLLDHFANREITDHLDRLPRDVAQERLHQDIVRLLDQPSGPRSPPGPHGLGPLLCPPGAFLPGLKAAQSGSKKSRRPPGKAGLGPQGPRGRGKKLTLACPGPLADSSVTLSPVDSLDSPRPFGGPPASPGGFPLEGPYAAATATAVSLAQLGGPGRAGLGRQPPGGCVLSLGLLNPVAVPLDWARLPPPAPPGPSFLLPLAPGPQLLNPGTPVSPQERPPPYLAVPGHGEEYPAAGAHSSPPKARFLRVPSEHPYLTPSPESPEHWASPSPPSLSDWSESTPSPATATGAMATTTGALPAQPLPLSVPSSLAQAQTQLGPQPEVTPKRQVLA
Sequence of Neurogenic locus notch homolog protein 2 (Homo sapiens) (Q04721 whole entry, looked up, canonical isoform): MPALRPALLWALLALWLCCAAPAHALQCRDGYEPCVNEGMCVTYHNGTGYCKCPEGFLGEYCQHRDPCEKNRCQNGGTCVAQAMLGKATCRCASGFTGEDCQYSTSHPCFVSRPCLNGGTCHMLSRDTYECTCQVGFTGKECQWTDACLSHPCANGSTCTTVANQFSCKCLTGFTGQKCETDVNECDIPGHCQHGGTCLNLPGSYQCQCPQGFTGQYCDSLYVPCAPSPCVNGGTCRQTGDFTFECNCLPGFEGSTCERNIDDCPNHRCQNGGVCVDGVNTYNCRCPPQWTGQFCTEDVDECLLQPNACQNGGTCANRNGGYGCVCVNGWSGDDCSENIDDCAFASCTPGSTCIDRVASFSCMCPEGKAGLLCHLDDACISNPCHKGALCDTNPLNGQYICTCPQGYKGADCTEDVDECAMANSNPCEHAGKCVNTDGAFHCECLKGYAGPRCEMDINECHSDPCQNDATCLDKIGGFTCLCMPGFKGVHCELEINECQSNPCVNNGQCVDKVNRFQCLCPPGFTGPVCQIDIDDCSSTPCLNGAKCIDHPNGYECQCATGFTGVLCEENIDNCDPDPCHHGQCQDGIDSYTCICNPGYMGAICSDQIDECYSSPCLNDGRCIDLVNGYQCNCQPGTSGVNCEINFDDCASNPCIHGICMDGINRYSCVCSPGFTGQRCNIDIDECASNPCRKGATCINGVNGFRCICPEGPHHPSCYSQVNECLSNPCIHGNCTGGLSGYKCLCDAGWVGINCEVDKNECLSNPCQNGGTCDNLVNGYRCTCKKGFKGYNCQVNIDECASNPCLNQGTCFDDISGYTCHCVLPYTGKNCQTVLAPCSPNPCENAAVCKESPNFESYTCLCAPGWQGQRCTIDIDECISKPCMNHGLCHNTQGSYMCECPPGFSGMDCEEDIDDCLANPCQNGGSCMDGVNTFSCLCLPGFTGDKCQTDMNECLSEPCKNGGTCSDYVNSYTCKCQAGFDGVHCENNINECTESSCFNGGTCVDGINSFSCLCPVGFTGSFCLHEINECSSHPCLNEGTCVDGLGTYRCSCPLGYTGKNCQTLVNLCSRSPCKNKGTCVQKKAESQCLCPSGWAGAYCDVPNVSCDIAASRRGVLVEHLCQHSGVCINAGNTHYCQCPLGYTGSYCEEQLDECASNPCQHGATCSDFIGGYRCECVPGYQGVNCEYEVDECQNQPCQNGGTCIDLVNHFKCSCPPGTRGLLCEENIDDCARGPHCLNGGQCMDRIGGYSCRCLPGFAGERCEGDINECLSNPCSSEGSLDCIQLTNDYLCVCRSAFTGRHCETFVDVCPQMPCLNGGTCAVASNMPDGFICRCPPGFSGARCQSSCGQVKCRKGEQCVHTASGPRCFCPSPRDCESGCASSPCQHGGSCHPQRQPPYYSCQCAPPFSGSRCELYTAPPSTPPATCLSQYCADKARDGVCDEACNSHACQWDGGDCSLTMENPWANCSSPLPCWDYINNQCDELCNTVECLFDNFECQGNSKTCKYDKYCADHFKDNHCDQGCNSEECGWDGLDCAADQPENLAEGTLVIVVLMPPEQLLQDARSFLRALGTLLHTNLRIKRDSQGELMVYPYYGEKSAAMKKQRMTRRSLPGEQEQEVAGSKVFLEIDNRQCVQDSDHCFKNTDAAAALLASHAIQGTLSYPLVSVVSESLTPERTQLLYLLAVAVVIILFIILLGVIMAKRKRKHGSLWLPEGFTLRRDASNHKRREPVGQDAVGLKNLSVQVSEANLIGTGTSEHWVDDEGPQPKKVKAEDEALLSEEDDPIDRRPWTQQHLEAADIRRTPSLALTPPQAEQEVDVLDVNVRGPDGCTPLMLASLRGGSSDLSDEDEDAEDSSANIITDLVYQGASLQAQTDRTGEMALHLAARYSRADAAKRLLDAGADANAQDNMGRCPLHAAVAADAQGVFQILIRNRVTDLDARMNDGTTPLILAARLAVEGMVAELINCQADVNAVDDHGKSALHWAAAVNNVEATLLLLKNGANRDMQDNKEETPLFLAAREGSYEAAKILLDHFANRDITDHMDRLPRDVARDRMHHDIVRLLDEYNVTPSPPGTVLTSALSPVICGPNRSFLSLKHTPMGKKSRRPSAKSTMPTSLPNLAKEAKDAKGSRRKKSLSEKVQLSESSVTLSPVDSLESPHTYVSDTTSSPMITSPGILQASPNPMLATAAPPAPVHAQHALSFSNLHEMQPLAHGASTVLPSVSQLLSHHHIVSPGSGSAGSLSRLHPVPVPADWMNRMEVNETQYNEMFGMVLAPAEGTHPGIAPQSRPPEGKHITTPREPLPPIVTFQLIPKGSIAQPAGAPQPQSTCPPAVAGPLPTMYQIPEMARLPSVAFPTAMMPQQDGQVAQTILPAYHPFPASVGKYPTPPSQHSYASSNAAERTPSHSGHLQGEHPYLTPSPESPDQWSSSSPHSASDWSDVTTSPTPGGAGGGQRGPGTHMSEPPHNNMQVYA

For `CCN(CC)c1ccc(N2CC=CC34O[C@@H]5C=CCOC(=O)[C@@H]5[C@H]3C(=O)N(CCO)[C@@H]4C2=O)cc1` (stereo not given in full), the composite z-score was 0.73 in [1]; -0.0324 in [2]; -0.144 in experiment [3]; -1.03 in experiment [4]; -1.51 in [5]; -0.0687 in experiment [6]. In addition, the composite z-score is 0.504 in experiment [7]; -0.568 in experiment [9]; -0.353 in experiment [10]; -0.503 in experiment [11]; 0.174 in [15]; -0.0041 in [17]. In addition, the composite z-score in experiment [18] is -1.35; in experiment [19] it was -0.373; in [20] it was -0.334. The z-score in [8] was 0.737 (inactive); in [12] it was 0.907 (inactive); in [13] it was -1.02 (inactive); in experiment [14] it was -0.108 (inactive); in experiment [16], 1.47 (inactive).

Take `Cc1ccc(F)cc1S(=O)(=O)N[C@@H]1CCN(Cc2ccc3[nH]ccc3c2)C1`: the composite z-score in [1] is -0.0434; in experiment [2] it was 0.216; in experiment [3] it was -0.0717; in experiment [4], 0.652; in [5] it was 0.523; in [6] it was 0.91. Also, the composite z-score in [7] was 0.563; in [9], 0.356; in experiment [10] it was -0.134; in experiment [11], 0.556; in experiment [15], 2.31; in experiment [17], -0.177. Further, the results for the composite z-score in experiment [18], in experiment [19] and in [20] were 0.418, 0.933 and -0.0512, respectively. Further, the z-score in [8] is -3.16 (inactive); in [12], -0.765 (inactive); in experiment [13], -2.97 (inactive); in experiment [14], -0.873 (inactive); in experiment [16] it was -1.76 (inactive).

On to `CC(C)C[C@H]1NC(=O)[C@@]23C(=O)N[C@@H](Cc4ccccc4)C2[C@H](C)[C@@]2(C)O[C@H]2C3/C=C/C/C=C\CNC(=O)[C@@H]2CCCN2C1=O` (stereo not given in full), for which the composite z-score in experiment [1] is -0.504; in experiment [2] it was -0.39; in [3], -0.078; in [4], 0.774; in experiment [5], 0.303; in experiment [6], 0.912. The composite z-score in experiment [7] was 0.665; in experiment [9] it was 0.52; in experiment [10], -0.0645; in experiment [11], 1.52; in experiment [15] it was 1.58; in experiment [17], -0.147. Also, the results for the composite z-score in [18], in experiment [19] and in experiment [20] were 0.588, 0.696 and -0.008, respectively. Further, the z-score in [8] was 0.31 (inactive); in experiment [12], -0.397 (inactive); in experiment [13], -1.08 (inactive); in [14], -0.579 (inactive); in [16], -1.14 (inactive).

With `COC(=O)[C@@]1(Cc2ccc(F)cc2)[C@H]2c3cc(C(=O)N(C)C)n(CCn4cc([N+](=O)[O-])nc4C)c3C[C@H]2CN1C(=O)c1ccccc1`, the composite z-score was 0.729 in experiment [1]; -0.498 in experiment [2]; 0.22 in experiment [3]; 0.422 in experiment [4]; 1.43 in experiment [5]; 1.36 in experiment [6]. In addition, the composite z-score in experiment [7] is 1.19; in experiment [9], 0.593; in experiment [10], -0.166; in [11], -0.394; in [15], 2.87; in experiment [17] it was 0.12. In addition, the composite z-score in [18] is -0.885; in experiment [19], -0.455; in [20], -0.0039. Also, the z-score was 1.26 (inactive) in [8]; 0.126 (inactive) in experiment [12]; 0.713 (inactive) in experiment [13]; 0.942 (inactive) in experiment [14]; -1.66 (inactive) in experiment [16].

`CN1C(=O)C2C(C1=O)C1C=C(c3ccc(CO)cc3)C2C(c2cccs2)N1C` (stereo not given): the composite z-score in experiment [1] was 0.085; in [2], 0.429; in experiment [3], -0.0578; in experiment [4] it was 0.0934; in [5] it was -0.0125; in experiment [6] it was 0.885. Moreover, the composite z-score in experiment [7] was 1.04; in experiment [9], -0.075; in [10] it was -0.137; in experiment [11], -0.27; in experiment [15], 0.989; in [17], -0.072. The figures for the composite z-score in experiment [18], in experiment [19] and in experiment [20] were -0.518, -0.133 and 0.637, respectively. Besides, the z-score in [8] is 1.63 (inactive); in experiment [12] it was -0.208 (inactive); in [13] it was -2.24 (inactive); in experiment [14], 1.33 (inactive); in [16], 1.24 (inactive).

These data come from PubChem BioAssay.
